Test results published in PubChem BioAssay (Tox21).
Records with an inconclusive call do not appear. Activity calls are given as the source filed them. Unless noted, calls follow the shape of the full dose curve.

Key:
[1] = Nuclear factor erythroid 2-related factor 2/antioxidant responsive element (Nrf2/ARE) small molecule agonists: luciferase reporter gene qHTS assay in human keratinocytes (AID 1919969); also: nearly all actives have a fitted effect of over 35% in size; also: potency is read from the fitted curve at half-maximal effect
[2] = target: Gonadotropin-releasing hormone receptor (Homo sapiens) (UniProt P30968); experiment: Human gonadotropin-releasing hormone receptor (GnRHR) small molecule agonists, calcium flux assay in GnRHR-HEK293 cells (AID 1920063); also: nearly all actives have a fitted effect of over 35% in size; also: potency is read from the fitted curve at half-maximal effect
Gonadotropin-releasing hormone receptor (Homo sapiens), sequence (P30968 whole entry, looked up): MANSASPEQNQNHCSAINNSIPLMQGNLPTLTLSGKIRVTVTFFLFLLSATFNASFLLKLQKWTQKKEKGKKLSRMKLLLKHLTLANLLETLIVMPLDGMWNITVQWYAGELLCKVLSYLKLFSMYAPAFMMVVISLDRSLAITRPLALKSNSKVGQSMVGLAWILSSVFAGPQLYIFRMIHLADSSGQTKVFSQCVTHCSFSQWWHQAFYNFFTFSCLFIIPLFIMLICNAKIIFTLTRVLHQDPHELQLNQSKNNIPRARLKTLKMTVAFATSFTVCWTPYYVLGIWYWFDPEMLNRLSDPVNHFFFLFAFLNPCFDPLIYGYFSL
Summary of the method: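 Stable human GnRHR HEK293 line. 18 h plating, then calcium dye for 1 h at 37 C. Agonist-mode compound addition from DMSO stocks; fluorescence monitored 3 min.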

[3] = target: KiSS-1 receptor (Homo sapiens) (UniProt Q969F8); experiment: Human kisspeptin (KISS1R) small molecule agonists, calcium flux assay in KISS1R-HEK293 cells (AID 1920064; active = well fitted activation curve with a large enough effect in the repeat runs)
KiSS-1 receptor (Homo sapiens), sequence (Q969F8 whole entry, looked up): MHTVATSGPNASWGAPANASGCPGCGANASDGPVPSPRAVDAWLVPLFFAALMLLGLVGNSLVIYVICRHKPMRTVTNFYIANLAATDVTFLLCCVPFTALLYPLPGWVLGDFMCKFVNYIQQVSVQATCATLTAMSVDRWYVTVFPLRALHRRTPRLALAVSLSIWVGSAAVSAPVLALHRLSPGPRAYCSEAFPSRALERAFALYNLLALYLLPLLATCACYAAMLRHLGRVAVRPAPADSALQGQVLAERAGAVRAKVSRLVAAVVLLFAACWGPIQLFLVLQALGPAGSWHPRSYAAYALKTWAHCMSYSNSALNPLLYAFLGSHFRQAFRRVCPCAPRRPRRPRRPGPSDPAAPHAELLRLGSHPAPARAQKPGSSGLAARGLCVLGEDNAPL
Summary of the method: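 After overnight (18 h) culture at 37 C/5% CO2, human KISS1R-HEK293 cells received calcium dye for 1 h, then test compound; emission at 540 nm (excitation 480 nm) was tracked for 3 min.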

[4] = G protein-coupled receptor (GPCR) small molecule agonists, calcium flux assay: HEK293 wild type cell line counter screen (AID 1920065)
Summary of the method: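 Following 18 h incubation at 37 C/5% CO2, plates got calcium dye for 1 h; compounds, ATP or DMSO were then pinned in and fluorescence followed kinetically (480/540 nm).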

[5] = p53 small molecule agonists, cell-based qHTS assay with human liver microsomes (AID 1963577); also: potency is read from the fitted curve at half-maximal effect
Summary of the method: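 Compounds act here after metabolic activation: human liver microsomes and NADPH, both at 0.5 mg/mL final, were co-added to p53RE-bla cells. Incubation ran 16 h at 37 C, followed by LiveBLAzer detection.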

[6] = p53 small molecule agonists, cell-based qHTS assay with human liver microsomes: qHTS cell viability counter screen (AID 1963579); also: nearly all actives have a fitted effect of over 45% in size
Summary of the method: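 Cells carrying the p53 response-element beta-lactamase reporter are treated for 16 h at 37 C with test compounds in the presence of human liver microsomes and NADPH (both 0.5 mg/mL final); ATP-based CellTiter-Glo luminescence then reports viability.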

[7] = p53 small molecule agonists, cell-based qHTS assay: qHTS cell viability counter screen (AID 1963581); also: nearly all actives have a fitted effect of over 45% in size; also: potency is read from the fitted curve at half-maximal effect
Summary of the method: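 qHTS counter screen: 16 h compound exposure at 37 C of p53RE-bla HCT-116 cells (4,000 per well, seeded 5 h prior), cell viability by ATP luminescence.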

[8] = target: 5-hydroxytryptamine receptor 2A (Homo sapiens) (UniProt P28223); experiment: 5-hydroxytryptamine receptor 2A (HTR2A) small molecule antagonists, cell-based qHTS assay (AID 1963586); also: nearly all actives have a fitted effect of over 45% in size; also: potency is read from the fitted curve at half-maximal effect
5-hydroxytryptamine receptor 2A (Homo sapiens), sequence (P28223 whole entry, looked up): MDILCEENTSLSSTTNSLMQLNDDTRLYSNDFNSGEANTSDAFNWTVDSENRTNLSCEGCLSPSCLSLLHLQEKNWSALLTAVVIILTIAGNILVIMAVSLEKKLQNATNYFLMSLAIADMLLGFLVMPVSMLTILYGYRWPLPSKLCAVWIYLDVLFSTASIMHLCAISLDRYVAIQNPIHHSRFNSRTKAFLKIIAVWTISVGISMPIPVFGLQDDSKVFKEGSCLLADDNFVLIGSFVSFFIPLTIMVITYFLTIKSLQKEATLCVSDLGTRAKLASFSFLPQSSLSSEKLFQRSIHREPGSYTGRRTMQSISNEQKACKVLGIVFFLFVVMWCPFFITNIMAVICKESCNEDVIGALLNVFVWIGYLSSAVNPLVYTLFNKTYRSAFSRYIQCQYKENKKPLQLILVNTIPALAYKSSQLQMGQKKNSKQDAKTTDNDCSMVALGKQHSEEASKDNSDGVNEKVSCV
Summary of the method: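 CHO cells stably expressing human HTR2A were plated for 18 h at 37 C, then loaded with calcium dye for 1 h. Compounds were preincubated 5 min at room temperature before DOI (4 nM solution) was added. Kinetic fluorescence was read for 3 min.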

[9] = target: 5-hydroxytryptamine receptor 2A (Homo sapiens) (UniProt P28223); experiment: 5-hydroxytryptamine receptor 2A (HTR2A) small molecule agonists, cell-based qHTS assay (AID 1963587); also: nearly all actives have a fitted effect of over 30% in size; also: potency is read from the fitted curve at half-maximal effect
Summary of the method: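 HTR2A-CHO cells, plated 18 h at 37 C/5% CO2, dye-loaded 1 h at 37 C; compounds in DMSO added by pin tool (agonist mode). Intracellular calcium flux read as kinetic fluorescence on FDSS over 2 min at 1 s intervals.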

[10] = target: Muscarinic acetylcholine receptor M1 (Homo sapiens) (UniProt P11229); experiment: Cholinergic receptor muscarinic 1 (CHRM1) small molecule antagonists, cell-based qHTS assay (AID 1963588); also: nearly all actives have a fitted effect of over 40% in size; also: potency is read from the fitted curve at half-maximal effect
Muscarinic acetylcholine receptor M1 (Homo sapiens), sequence (P11229 whole entry, looked up): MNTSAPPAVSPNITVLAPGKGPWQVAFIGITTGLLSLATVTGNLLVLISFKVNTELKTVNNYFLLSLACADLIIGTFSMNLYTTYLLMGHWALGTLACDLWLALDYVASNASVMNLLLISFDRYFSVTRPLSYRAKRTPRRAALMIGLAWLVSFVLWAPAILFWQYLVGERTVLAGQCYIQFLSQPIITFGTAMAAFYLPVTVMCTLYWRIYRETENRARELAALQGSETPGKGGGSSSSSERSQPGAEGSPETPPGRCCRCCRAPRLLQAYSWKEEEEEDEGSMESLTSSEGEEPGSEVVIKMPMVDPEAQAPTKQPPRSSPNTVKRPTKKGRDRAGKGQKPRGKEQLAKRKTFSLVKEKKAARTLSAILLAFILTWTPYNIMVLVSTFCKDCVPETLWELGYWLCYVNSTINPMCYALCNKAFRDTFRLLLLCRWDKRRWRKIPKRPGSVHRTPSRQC
Summary of the method: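 Compounds were tested at 15 concentrations in three independent runs. Dye-loaded CHRM1-CHO cells were exposed 5 min at room temperature before stimulation by acetylcholine added at 50nM. Intracellular calcium was read kinetically on FDSS for 3 min.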

[11] = target: Muscarinic acetylcholine receptor M1 (Homo sapiens) (UniProt P11229); experiment: Cholinergic receptor muscarinic 1 (CHRM1) small molecule agonists, cell-based qHTS assay (AID 1963589); also: nearly all actives have a fitted effect of over 35% in size; also: potency is read from the fitted curve at half-maximal effect
Summary of the method: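 Kinetic fluorescence (1 s intervals) of calcium-sensitive dye in human M1 CHO cells after compound addition; cells pre-incubated 18 h at 37 C/5% CO2 and dye-loaded 1 h.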

[12] = target: D(2) dopamine receptor (Homo sapiens) (UniProt P14416); experiment: Dopamine D2 receptor (DRD2) small molecule agonists, cell-based qHTS assay (AID 1963594); also: nearly all actives have a fitted effect of over 35% in size; also: potency is read from the fitted curve at half-maximal effect
D(2) dopamine receptor (Homo sapiens), sequence (P14416 whole entry, looked up): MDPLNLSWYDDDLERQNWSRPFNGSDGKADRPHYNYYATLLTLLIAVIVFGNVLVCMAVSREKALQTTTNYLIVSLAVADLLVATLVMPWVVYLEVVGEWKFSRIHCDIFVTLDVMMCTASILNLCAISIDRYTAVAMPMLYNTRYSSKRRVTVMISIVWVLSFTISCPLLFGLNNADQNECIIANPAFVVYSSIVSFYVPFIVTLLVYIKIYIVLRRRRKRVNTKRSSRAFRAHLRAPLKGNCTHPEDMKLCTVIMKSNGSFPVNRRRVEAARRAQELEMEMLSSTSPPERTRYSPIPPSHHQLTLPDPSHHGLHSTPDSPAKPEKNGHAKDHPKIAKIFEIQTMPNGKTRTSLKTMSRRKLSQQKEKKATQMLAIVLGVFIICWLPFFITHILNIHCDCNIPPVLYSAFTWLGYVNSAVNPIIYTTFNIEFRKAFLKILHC
Summary of the method: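 HEK293 cells stably expressing DRD2 were cultured 24 h at 37 C, then given Ro20-1724 (0.1 mM final) and compounds for 10 min at room temperature. NKH477 (200nM) was then added for 30 min. cAMP was read by HTRF.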

[13] = p53 small molecule agonists, cell-based qHTS assay with rat liver microsomes (AID 1963578)
Summary of the method: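 Read-out is beta-lactamase reporter fluorescence (LiveBLAzer, 2 h, room temperature, dark) in p53RE-bla cells treated 16 h at 37 C with compound, rat liver microsomes and NADPH, both 0.5 mg/mL final.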

[14] = p53 small molecule agonists, cell-based qHTS assay with rat liver microsomes: qHTS cell viability counter screen (AID 1963580); also: nearly all actives have a fitted effect of over 45% in size; also: potency is read from the fitted curve at half-maximal effect
Summary of the method: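 Luminescent ATP readout (CellTiter-Glo, 30 min at room temperature) reports viability of p53RE-bla HCT-116 cells after 16 h at 37 C with test compounds under metabolic activation by rat liver microsomes and NADPH at 0.5 mg/mL final each.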

[15] = cAMP Responsive Elements (CRE) small molecule antagonists, cell-based qHTS assay (AID 1963591; active = well fitted inhibition curve with a large enough effect in the signal ratio in the repeat runs, not every such curve was filed as active; the % refers to the signal ratio)
Summary of the method: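 Reporter line CRE-bla HEK 293T in dialyzed-FBS DMEM; cells preincubated 18 h, treated 3 h with compound plus NKH477 (0.25 uM final); LiveBLAzer FRET, 2 h RT.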

[16] = target: Beta-2 adrenergic receptor (Homo sapiens) (UniProt P07550); experiment: Adrenergic beta2 receptor (ADRB2) small molecule antagonists, cell-based qHTS assay (AID 1963592); also: nearly all actives have a fitted effect of over 50% in size; also: potency is read from the fitted curve at half-maximal effect
Beta-2 adrenergic receptor (Homo sapiens), sequence (P07550 whole entry, looked up): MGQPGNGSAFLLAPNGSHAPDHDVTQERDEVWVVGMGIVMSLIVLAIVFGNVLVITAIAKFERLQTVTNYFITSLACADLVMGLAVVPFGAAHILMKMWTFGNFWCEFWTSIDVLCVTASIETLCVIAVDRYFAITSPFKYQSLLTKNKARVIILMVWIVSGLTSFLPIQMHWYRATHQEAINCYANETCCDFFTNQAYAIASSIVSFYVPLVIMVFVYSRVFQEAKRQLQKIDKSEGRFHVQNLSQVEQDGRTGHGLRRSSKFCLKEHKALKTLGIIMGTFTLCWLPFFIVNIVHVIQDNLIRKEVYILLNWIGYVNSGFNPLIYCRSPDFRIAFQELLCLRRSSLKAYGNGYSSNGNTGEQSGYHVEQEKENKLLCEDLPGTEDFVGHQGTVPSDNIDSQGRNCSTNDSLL
Summary of the method: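 Assay format: CHO-ADRB2 cells, 18-20hr seeding at 37C/5% CO2, then compound plus 1nM isoproterenol agonist mix for 0.5hr RT. Homogeneous time-resolved fluorescence cAMP detection after 1hr, expressed as 665/615 nm ratio.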

[17] = target: Beta-2 adrenergic receptor (Homo sapiens) (UniProt P07550); experiment: Adrenergic beta2 receptor (ADRB2) small molecule agonists, cell-based qHTS assay (AID 1963593);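 also: CHO cells stably overexpressing human ADRB2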
Summary of the method: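 CHO cells stably over-expressing ADRB2 were plated overnight at 37C, then dosed with compounds plus a stimulation mix containing 100uM IBMX and 25uM Ro-20-1724 for 0.5hr at room temperature. cAMP was measured by HTRF competition, 1hr.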

[18] = target: D(2) dopamine receptor (Homo sapiens) (UniProt P14416); experiment: Dopamine D2 receptor (DRD2) small molecule antagonists, cell-based qHTS assay (AID 1963595; active = well fitted inhibition curve with a large enough effect in the signal ratio in the repeat runs, with a control signal flat; the % refers to the signal ratio; also: potency is read from the fitted curve at half-maximal effect)
Summary of the method: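 DRD2-HEK293; 0.1 mM Ro20-1724; cpd 10 min RT; NKH477 200 nM + quinpirole 12 nM, 30 min RT; HTRF cAMP (cAMP-d2/anti-cAMP cryptate), 665/620 nm ratio after 1 h.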

[19] = p53 small molecule agonists, cell-based qHTS assay (AID 1963582; active = well fitted activation curve with a large enough effect in the signal ratio in the repeat runs, not every such curve was filed as active; the % refers to the signal ratio)
Summary of the method: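 Measured: fluorescence from cleaved LiveBLAzer substrate. System: p53RE-bla cells, 16 h compound treatment at 37 C, 2 h substrate step at room temperature.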

[20] = cAMP Responsive Elements (CRE) small molecule agonists, cell-based qHTS assay (AID 1963590)
Summary of the method: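 Test agents in DMSO were incubated 3 h at 37 C/5% CO2 with CRE-bla HEK 293T cells seeded 18 h earlier; LiveBLAzer B/G FRET substrate was added and read after 2 h at room temperature.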

Measured: Potency

COc1cccc2c1cc([N+](=O)[O-])c1c(C(=O)O)cc3c(c12)OCO3
active: [1] 12.2 µM
inactive: [2] | [3] | [4] | [5] | [6] | [7] | [8] | [9] | [10] | [11] | [12]

Fc1ccc(Oc2ccnc3cc(Cl)cc(Cl)c23)cc1
active: [1] 24.3 µM
inactive: [2] | [3] | [4] | [13] | [6] | [14] | [7] | [8] | [9] | [10] | [11] | [15] | [16] | [17] | [18]

CCCOCC(=Nc1ccc(Cl)cc1C(F)(F)F)n1ccnc1
active: [1] 27.3 µM
inactive: [2] | [3] | [4] | [5] | [13] | [6] | [16] | [17]

CC(C)[C@@H](C(=O)O[C@@H](C#N)c1cccc(Oc2ccccc2)c1)c1ccc(Cl)cc1
inactive: [1] | [2] | [3] | [4] | [5] | [6] | [14] | [7] | [19] | [8] | [9] | [10] | [11] | [15] | [16] | [17] | [12] | [18]

CN(CCCC(O)c1cccnc1)N=O (configuration not stated)
inactive: [1] | [2] | [3] | [4] | [5] | [13] | [6] | [19] | [8] | [9] | [10] | [11] | [20] | [15] | [16] | [17] | [12] | [18]

COC(C)(C)CCC[C@H](C)C/C=C/C(C)=C/C(=O)OC(C)C
active: [1] 61.1 µM
inactive: [2] | [3] | [4] | [13] | [6] | [14] | [7] | [8] | [9] | [10] | [11] | [16] | [17] | [12] | [18]

CC(C)N(C(=O)COc1nnc(C(F)(F)F)s1)c1ccc(F)cc1
inactive: [1] | [2] | [3] | [4] | [13] | [6] | [14] | [7] | [19] | [8] | [9] | [10] | [11] | [20] | [16] | [12] | [18]

CC1COC(Cn2cncn2)(c2ccc(Oc3ccc(Cl)cc3)cc2Cl)O1 (configuration not stated)
inactive: [1] | [2] | [3] | [4] | [5] | [13] | [6] | [7] | [8] | [9] | [11] | [16] | [12] | [18]

Cc1cc(C)c(C(=O)P(=O)(c2ccccc2)c2ccccc2)c(C)c1
inactive: [1] | [2] | [3] | [4] | [5] | [13] | [10] | [11] | [16] | [12] | [18]
active: [8] 10.6 µM | [9] 24.5 µM

ClC(Cl)=C(c1ccc(Cl)cc1)c1ccccc1Cl
inactive: [1] | [2] | [3] | [4] | [5] | [13] | [6] | [7] | [9] | [10] | [11] | [15] | [16]

Cc1ccc([N+](=O)[O-])[c]2c1[O][Hg]2
active: [1] 2.66 µM | [2] 16.9 µM | [14] 15.8 µM | [7] 8.9 µM | [8] 7.29 µM | [9] 23.9 µM | [11] 23.9 µM | [16] 29.8 µM | [12] 32.2 µM
inactive: [3] | [4] | [5] | [13] | [10]

O=C1OC(c2ccc(O)c(S(=O)(=O)O)c2)(c2ccc(O)c(S(=O)(=O)O)c2)c2c(Br)c(Br)c(Br)c(Br)c21
inactive: [2] | [3] | [4] | [13] | [6] | [14] | [7] | [19] | [8] | [9] | [10] | [11] | [20] | [15] | [12] | [18]
active: [1] 8.41 µM

Nc1ccc(Cc2ccc(N)c(Cl)c2)cc1Cl
inactive: [1] | [2] | [3] | [4] | [5] | [13] | [7] | [19] | [10] | [11] | [20] | [12] | [18]

OC(c1ccc(Cl)cc1)(c1ccc(Cl)cc1)c1cccnc1
inactive: [1] | [2] | [3] | [4] | [5] | [13] | [6] | [19] | [9] | [11] | [20] | [15] | [16] | [12] | [18]
active: [10] 16.8 µM

COP(N)(=S)Oc1ccccc1C(=O)OC(C)C (configuration not stated)
active: [5] 18.2 µM
inactive: [1] | [2] | [3] | [4] | [6] | [14] | [7] | [19] | [8] | [9] | [10] | [11] | [20] | [16] | [12] | [18]

CCCN(CCCl)c1c([N+](=O)[O-])cc(C(F)(F)F)cc1[N+](=O)[O-]
inactive: [1] | [2] | [3] | [4] | [5] | [6] | [14] | [7] | [19] | [8] | [9] | [20] | [15] | [16] | [17] | [12] | [18]

CN1C[C@H](CNC(=O)OCc2ccccc2)C[C@@H]2c3cccc4c3c(cn4C)C[C@H]21
active: [18] 10.6 µM
inactive: [1] | [2] | [3] | [4] | [13] | [6] | [14] | [7] | [19] | [20] | [12]
